Data published in the supplement of paper PMC13380429.

System: Vero E6 infected with SARS-CoV-2
Assay: inhibition of SARS-CoV-2 cytopathic effect; higher = more antiviral protection, active = above 15
Conditions: 48 h

Measured: inhibition of SARS-CoV-2 cytopathic effect

O=C(O)c1cccc(-c2noc(-c3ccccc3F)n2)c1 [ataluren]
inactive: 1 nM -0.23% | 8.33 nM 0.96% | 100 nM 0.68% | 833.33 nM 2.99% | 10000 nM 2.92%

COc1cc2c(cc1OC)[C@H](C)NCC2 [Isoquinoline,-6,7-dimethoxy-1-methyl-1,2,3,4-tetrahydro,]
inactive: 1 nM -4.15% | 8.33 nM -1.29% | 100 nM -0.88% | 833.33 nM -1.82% | 10000 nM -2.99%

COCCOc1cnc2ccn([C@H](C)c3nnc4c(F)cc(-c5cnn(C)c5)cn34)c(=O)c2c1
inactive: 1 nM -0.43% | 8.33 nM -1.31% | 100 nM 0.19% | 833.33 nM -0.75% | 10000 nM -0.37%

CO/N=C1\C[C@]2(C[C@@H]3C[C@@H](C/C=C(\C)C[C@@H](C)/C=C/C=C4\CO[C@@H]5[C@H](O)C(C)=C[C@@H](C(=O)O3)[C@]45O)O2)O[C@H](/C(C)=C/C(C)C)[C@H]1C [moxidectin]
inactive: 1 nM -5.37% | 8.33 nM -7.08% | 100 nM -3.57% | 833.33 nM -4.07% | 10000 nM 2.53%

CCC(=O)OCN1C(=O)C=CC1=O
inactive: 1 nM -0.55% | 8.33 nM 0.83% | 100 nM 0.41% | 833.33 nM 1.73% | 10000 nM 1.22%

CC[C@H](CC[C@@H](C)[C@H]1CC[C@H]2[C@@H]3CC=C4C[C@@H](O)CC[C@]4(C)[C@H]3CC[C@]12C)C(C)C [beta-Sitosterol]
inactive: 1 nM 0.66% | 8.33 nM 2.31% | 100 nM 1.23% | 833.33 nM -2.15% | 10000 nM -1.08%

CC(=O)Nc1nnc(S(N)(=O)=O)s1 [acetazolamide]
inactive: 1 nM -0.16% | 8.33 nM -1.99% | 100 nM -1.3% | 833.33 nM -2.21% | 10000 nM -1.25%

CCCN(CCC)C1Cc2cc(OC)c(OC)cc2C1
inactive: 1 nM -0.72% | 8.33 nM -0.86% | 100 nM -2.03% | 833.33 nM 0.79% | 10000 nM -2.36%

COCCCN1CCC(NC(=O)c2cc(Cl)c(N)c3c2OCC3)CC1 [prucalopride]
inactive: 1 nM 0.43% | 8.33 nM 1.93% | 100 nM -0.24% | 833.33 nM 3.32% | 10000 nM 1.47%

CC(C)(C)c1ccc(CN2CCN(C(c3ccccc3)c3ccc(Cl)cc3)CC2)cc1 (stereo not given) [buclizine]
inactive: 1 nM -1.54% | 8.33 nM -0.87% | 100 nM 0.71% | 833.33 nM 0.45% | 10000 nM 2.38%

c1ccc(-c2ccc(CNc3nc(-c4ccccn4)nnc3-c3ccccc3)cc2)cc1
inactive: 1 nM 1.58% | 8.33 nM 0.74% | 100 nM -1.15% | 833.33 nM -4.89% | 10000 nM -14.7%

OC(c1ccccc1)(c1ccccc1)C12CC[N+](CCOCc3ccccc3)(CC1)CC2 [umeclidinium]
inactive: 1 nM -0.48% | 8.33 nM 1.77% | 100 nM 0.73% | 833.33 nM 1.46% | 10000 nM 1.64%

N[C@@H](Cn1ccc(=O)n(Cc2ccccc2C(=O)O)c1=O)C(=O)O
inactive: 1 nM 1.86% | 8.33 nM 3.68% | 100 nM -0.19% | 833.33 nM 1.26% | 10000 nM -0.16%

CCC(C)(CN(C)C)OC(=O)c1ccccc1 (stereo not given) [amyleine]
inactive: 1 nM -1.14% | 8.33 nM 0.02% | 100 nM -0.24% | 833.33 nM -8.42% | 10000 nM -0.23%

CCO[C@@H]1OC(=O)C[C@@H]1NC(=O)[C@@H]1CCCN1C(=O)[C@@H](NC(=O)c1ccc(N)c(Cl)c1)C(C)(C)C
inactive: 1 nM -2.56% | 8.33 nM -1.09% | 100 nM 0.58% | 833.33 nM 0.04% | 10000 nM -2.79%

CC(=O)OC[C@H]1O[C@@](COC(C)=O)(O[C@H]2O[C@H](COC(C)=O)[C@@H](OC(C)=O)[C@H](OC(C)=O)[C@H]2OC(C)=O)[C@@H](OC(C)=O)[C@@H]1OC(C)=O [sucrose-octaacetate]
inactive: 1 nM 0.66% | 8.33 nM 1.07% | 100 nM -1.24% | 833.33 nM -0.47% | 10000 nM -0.86%

CC[C@H](C)[C@@H]1NC(=O)[C@H](Cc2ccc(OC)cc2)NC(=O)CCCSC[C@@H](C(=O)N2CCC[C@H]2C(=O)N[C@@H](CC(C)C)C(=O)NCC(N)=O)NC(=O)[C@H](CC(N)=O)NC(=O)[C@H](CCC(N)=O)NC1=O [carbetocin]
inactive: 1 nM -1.89% | 8.33 nM 0.45% | 100 nM -1.53% | 833.33 nM 1.22% | 10000 nM -1.25%

CC(C)[C@@H](CN1CC[C@@](C)(c2cccc(O)c2)[C@@H](C)C1)NC(=O)[C@H]1Cc2ccc(O)cc2CN1
inactive: 1 nM -0.76% | 8.33 nM 1.45% | 100 nM -1.62% | 833.33 nM -1.16% | 10000 nM -4.59%

CCCCN(CCCC)CCCOC(=O)c1ccc(N)cc1 [butacaine]
inactive: 1 nM 1.8% | 8.33 nM 5.07% | 100 nM 2.1% | 833.33 nM -1.71% | 10000 nM -2.04%

CC(C)CN(C[C@@H](O)[C@H](Cc1ccccc1)NC(=O)O[C@H]1CO[C@H]2OCC[C@H]21)S(=O)(=O)c1ccc(N)cc1 [darunavir]
inactive: 1 nM -2.41% | 8.33 nM -2.86% | 100 nM -0.7% | 833.33 nM 0.44% | 10000 nM -1.15%

Oc1cccc(Nc2ccc(Nc3cccc(O)c3)nn2)c1 [beta-amyloid-synthesis-inhibitor]
inactive: 1 nM -0.67% | 8.33 nM 1.31% | 100 nM 0.24% | 833.33 nM 1.07% | 10000 nM 4.99%

CNC1CC(c2ccc(Cl)c(Cl)c2)c2ccccc21 (stereo not given) [indatraline]
inactive: 1 nM -0.39% | 8.33 nM 0.4% | 100 nM 0.7% | 833.33 nM -3.42% | 10000 nM -10.8%

CN1CCC[C@@H]1CCSc1ccc(O)cc1
inactive: 1 nM 0.25% | 8.33 nM 0.01% | 100 nM 0.07% | 833.33 nM -1.07% | 10000 nM -3.04%

Cc1cccc(Cc2c[nH]cn2)c1C [detomidine]
inactive: 1 nM -2.36% | 8.33 nM -0.01% | 100 nM 1.67% | 833.33 nM -2.3% | 10000 nM 2.25%

C[N+]1(C)[C@@H]2C[C@@H](OC(=O)[C@H](CO)c3ccccc3)C[C@H]1[C@@H]1O[C@@H]12 [methscopolamine]
inactive: 1 nM -1.29% | 8.33 nM -0.27% | 100 nM 1.56% | 833.33 nM 0.62% | 10000 nM 1.83%

CCS(=O)(=O)Nc1ccc2c(c1)/C(=C(/Nc1ccc(CN3CCCCC3)cc1)c1ccccc1)C(=O)N2 [hesperadin]
inactive: 1 nM 1.74% | 8.33 nM 3.12% | 100 nM 0.27% | 833.33 nM -9.14% | 10000 nM -10.5%

Cc1cc(C)cc(NC(=O)Cc2ccc(OC(C)(C)C(=O)O)cc2)c1 [efaproxiral]
inactive: 1 nM -0.22% | 8.33 nM -2.52% | 100 nM 1.44% | 833.33 nM 1.37% | 10000 nM -1.51%

OC[C@@H](O)[C@@H](O[C@@H]1O[C@H](CO)[C@H](O)[C@H](O)[C@H]1O)[C@H](O)[C@@H](O)CO
inactive: 1 nM -1.07% | 8.33 nM 0.84% | 100 nM 0.06% | 833.33 nM 0.18% | 10000 nM -0.36%

NS(=O)(=O)NCc1csc2ccccc12
inactive: 1 nM 3.48% | 8.33 nM -0.74% | 100 nM -0.43% | 833.33 nM 3.95% | 10000 nM 2.4%

CCOC(=O)/C=C(C)/C=C/C=C(C)/C=C/c1c(C)cc(OC)c(C)c1C [etretinate]
inactive: 1 nM -2.16% | 8.33 nM 0.11% | 100 nM 0.84% | 833.33 nM 2.68% | 10000 nM 3.85%

O=C(O)Cc1ccc(CCNS(=O)(=O)c2ccc(Cl)cc2)cc1 [daltroban]
inactive: 1 nM -0.21% | 8.33 nM 3.04% | 100 nM -1.18% | 833.33 nM -0.76% | 10000 nM 1.78%

Clc1ccc(C2(c3ccc(-c4cn[nH]c4)cc3)CCNCC2)cc1
inactive: 1 nM 1.57% | 8.33 nM -1.08% | 100 nM 1.96% | 833.33 nM -6.2% | 10000 nM -7.71%

CCOC(=O)CC(=O)N1CCSC1COc1ccccc1OC (stereo not given) [moguisteine]
inactive: 1 nM -0.34% | 8.33 nM 0.03% | 100 nM -3.76% | 833.33 nM -0.38% | 10000 nM 0.52%

CC(=O)SC[C@@H](Cc1ccccc1)C(=O)NCC(=O)OCc1ccccc1 (racemic) [racecadotril]
inactive: 1 nM 1.48% | 8.33 nM 1.8% | 100 nM 0.82% | 833.33 nM 1.15% | 10000 nM -5.3%

N=C(N)NC(=O)c1cnn(-c2cccc3ncccc23)c1C1CC1 [zoniporide]
inactive: 1 nM -0.05% | 8.33 nM 3.39% | 100 nM 1.14% | 833.33 nM 3.55% | 10000 nM -1.51%

CO[C@@H]1[C@H](N(C)C(=O)c2ccccc2)C[C@H]2O[C@]1(C)n1c3ccccc3c3c4c(c5c6ccccc6n2c5c31)C(=O)NC4 [midostaurin]
inactive: 1 nM -10.1% | 8.33 nM -8.56% | 100 nM -8.88% | 833.33 nM -23.9% | 10000 nM -31.5%

CCOC(=O)[C@H](CCc1ccccc1)N[C@@H](C)C(=O)N1[C@H](C(=O)O)C[C@@H]2CCC[C@@H]21 [ramipril]
inactive: 1 nM -0.55% | 8.33 nM -0.01% | 100 nM -0.53% | 833.33 nM 5.34% | 10000 nM -2.38%
